# Data: PubChem BioAssay
# Values joined by “and” are separate entries in the source; they are usually repeats but may differ in a detail not shown here. Equal entries are not always repeated. For part of these data: Entries with a potency or affinity are not part of this list. A structure can be active in one record and inactive in another. Active and inactive are the calls of the source.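 Rule for the calls, unless noted: active = thallium flux through the channel raised or lowered by more than 3 SD from vehicle-only wells, actives on both sides; inactive = the rest.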
# Columns and labels:
# [1] = polyglutamine-triggered caspase-3 activation inhibitors, cell-based (AID 1583); conditions: polyglutamine-induced caspase-3 activation, cell assay; stronger effect = higher value;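 tested at 10 µM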
# [2] = suppressors of polyQ aggregation in yeast, 75Q-TubU reporter (AID 1593); conditions: Yeast 75Q polyglutamine aggregation reporter
# [3] = rescue of polyQ-huntingtin neuronal dysfunction in worms, whole organism, C. elegans mechanosensory neurons, N-terminal huntingtin (AID 1599); conditions: touch response, stronger effect = higher value
# [4] = inhibitors of mitochondrial cytochrome c release, biochemical, purified mitochondria (AID 1603); conditions: stronger effect = lower value;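 note: mouse liver mitochondria challenged with calcium chloride; signal normalized to the plate average as 100%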
# [5] = inhibitors of polyQ protein aggregation (AID 1604); conditions: polyglutamine-induced protein aggregation inhibition assay; stronger effect = higher value; tested at 2.5 µM
# [6] = enhancers of glutamate uptake in motor neurons, MN-1 cell line (AID 1612); conditions: MN-1 motor neuron cells, stronger effect = higher value;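 note: tested at 1 µM final; 0% = mean of DMSO vehicle wells on each plate; positive means more glutamate uptake than control and negative means less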
# [7] = suppressors of polyglutamine aggregation in yeast, 75Q-TubH (AID 1616); conditions: S. cerevisiae 75Q-TubH polyglutamine aggregation suppression; stronger effect = higher value
# [8] = Cy5 fluorescence interference with SSB-bound oligo, artefact control for HCV NS3 helicase inhibitor project, biochemical, NIH Clinical Collection, E. coli SSB (AID 743268; call rule not given here)
# [9] = tested on: Hepatitis C virus NS3 helicase; test: HCV NS3 helicase inhibitors, primary screen, biochemical, fluorescence polarization, NIH Clinical Collection (AID 743270; call rule not given here); conditions: NS3 helicase binding to Cy5-dT15 DNA, stronger effect = higher value, concentration not given here
# [10] = molecular target: Single-stranded DNA-binding protein (Escherichia coli (strain K12)) (UniProt P0AGE0); test: E. coli SSB displacement from DNA, counter-screen for HCV NS3 helicase inhibitor project, biochemical, fluorescence polarization, NIH Clinical Collection (AID 743271; in the data active = inhibition above about 28%); conditions: stronger effect = higher value, concentration not given here
# [11] = fluorescence interference in NS3h assay format, artefact control for HCV NS3 helicase inhibitor project, biochemical, NIH Clinical Collection (AID 743272; call rule not given here;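 note: HCV NS3 helicase with a Cy5 labelled single stranded DNA probe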); conditions: fluorescence interference counterscreen, stronger effect = lower value
# [12] = viability rescue of complex I mutant cybrids, primary screen, cell-based, galactose medium, ATP luminescence (AID 1645843;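 active = z-score of at least 1.8 in each of two replicates, scored against plate mean and spread of sample wells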;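 note: positive z means more ATP and so rescue of galactose-driven cybrid death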); conditions: complex I mutant cybrid cells, 72 h, stronger effect = higher value
# F380Y/beta4 = test: modulators of BK channel variants, profiling panel, selectivity assay, cell-based, U2OS BacMam, thallium flux, beta subunits (AID 1259406); conditions: at 30 µM;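 note: initial slope of Thallos dye fluorescence rise after thallium is added; log ratio against the mean of 0.3% DMSO vehicle wells on the same plate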
# [13] = molecular target: Calcium-activated potassium channel subunit alpha-1 (Homo sapiens) + Leucine-rich repeat-containing protein 26 (Homo sapiens) (UniProt Q12791+Q2I0M4); test: as above; conditions: F380Y/Slo1WT/gamma1, at 30 µM
# Sequence of Calcium-activated potassium channel subunit alpha-1 (Homo sapiens) + Leucine-rich repeat-containing protein 26 (Homo sapiens) (Q2I0M4 whole entry, looked up, one chain of several): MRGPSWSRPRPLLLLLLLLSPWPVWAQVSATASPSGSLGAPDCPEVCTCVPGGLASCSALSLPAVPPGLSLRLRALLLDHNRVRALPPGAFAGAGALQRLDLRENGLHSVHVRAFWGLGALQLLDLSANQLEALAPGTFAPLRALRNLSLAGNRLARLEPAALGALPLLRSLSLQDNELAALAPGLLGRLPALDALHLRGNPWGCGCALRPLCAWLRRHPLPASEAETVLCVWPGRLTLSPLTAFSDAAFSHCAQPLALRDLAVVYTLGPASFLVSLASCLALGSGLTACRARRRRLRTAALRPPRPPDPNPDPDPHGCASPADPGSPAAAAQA
# R275C = test: as above; conditions: at 30 µM
# R275C/beta1 = test: as above; conditions: at 30 µM
# R275C/beta2Delta = test: as above; conditions: at 30 µM
# R275C/beta4 = test: as above; conditions: at 30 µM
# R275C/Slo1WT/beta2 = test: as above; conditions: at 30 µM
Compound,inhibition [1],score [2],rescue above control [3],cytochrome c release ratio [4],inhibition of aggregation [5],glutamate uptake change [6],aggregation suppression score [7],fluorescence ratio [8],inhibition [9],inhibition [10],fluorescence ratio [11],z-score [12],log fold change Tl+ flux (F380Y/beta4),log fold change Tl+ flux [13],log fold change Tl+ flux (R275C),log fold change Tl+ flux (R275C/beta1),log fold change Tl+ flux (R275C/beta2Delta),log fold change Tl+ flux (R275C/beta4),log fold change Tl+ flux (R275C/Slo1WT/beta2)
CC(C)(C)NCC(O)COc1cccc2c1C[C@H](O)[C@H](O)C2 (stereo partly drawn),27.5%,1.45,-2.31,0.46,78.2%,-4.44%,1.12,0.99 (inactive),-1.36% (inactive),0.29% (inactive),0.9 (inactive),0.01 (inactive),0.0116 (inactive),0.00167 (inactive),-0.00576 (inactive),-0.0239 (inactive),0.0276 (inactive),-0.0328 (inactive),0.00485 (inactive)
Clc1ccc2c(c1)C(N1CCNCC1)=Nc1ccccc1O2,0.62%,1.21,6.68,0.82,-0.07%,35.9%,1.13,0.92 (inactive),-4.09% (inactive),-1.24% (inactive),0.96 (inactive),-1.01 (inactive) and 0.165 (inactive) and -1.17 (inactive),0.0652 (inactive),-0.0105 (inactive),0.021 (inactive),0.123 (active),0.0319 (inactive),0.0104 (inactive),0.0256 (inactive)
Nc1ncn([C@@H]2O[C@H](CO)[C@@H](O)[C@H]2O)c(=O)n1,-3.83%,1.31,17.7,1.03,38.1%,3.18%,1.25,1.02 (inactive),1.36% (inactive),4.86% (inactive),1.04 (inactive),-1.16 (inactive) and -0.05 (inactive),-0.0152 (inactive),0.00381 (inactive),0.0227 (inactive),0.00104 (inactive),0.0218 (inactive),0.000291 (inactive),-0.00199 (inactive)
Cc1onc(-c2c(Cl)cccc2Cl)c1C(=O)N[C@@H]1C(=O)N2[C@@H]1SC(C)(C)[C@@H]2C(=O)O,12.4%,1.26,8.15,1.34,56.3%,-10.2%,1.09,0.97 (inactive),-2.27% (inactive),-0.48% (inactive),1.03 (inactive),0.54 (inactive),0.00974 (inactive),0.0705 (inactive),-0.0255 (inactive),4.8e-05 (inactive),0.00693 (inactive),-0.0254 (inactive),-0.0106 (inactive)
NCc1ccc(S(N)(=O)=O)cc1,-6.75%,1.19,-7.83,0.88,81.7%,-7.14%,1.05,1.01 (inactive),-7.73% (inactive),1.05% (inactive),1.01 (inactive),1.92 (inactive),-0.0354 (inactive),0.00552 (inactive),0.00729 (inactive),-0.0404 (inactive),0.176 (active),-0.0166 (inactive),-0.0456 (inactive)
CN[C@H]1CC[C@@H](c2ccc(Cl)c(Cl)c2)c2ccccc21,–,–,–,–,–,–,–,–,–,–,–,-1.29 (inactive) and -1.52 (inactive) and -0.69 (inactive),1.13 (active) and 1.04 (active),0.123 (active) and 0.169 (active),-0.288 (active) and -0.259 (active),0.549 (active) and 0.546 (active),-0.0453 (inactive) and -0.0183 (inactive),0.997 (active) and 0.996 (active),0.019 (inactive) and -0.2 (active)
c1ccc2[nH]c(-c3cscn3)nc2c1,-3.31%,0.53,-3.36,1.13,30.1%,-14%,0.142,1.06 (inactive),0.45% (inactive),-0.48% (inactive),0.97 (inactive),0.46 (inactive),0.0538 (inactive),0.048 (inactive),0.0284 (inactive),-0.0377 (inactive),-0.0148 (inactive),-0.00629 (inactive),0.0186 (inactive)
COc1ccccc1OCC(O)COC(N)=O (stereo not drawn),-7.05%,1.41,1.68,0.96,88.8%,-5.42%,1.52,1 (inactive),-1.36% (inactive),-1.24% (inactive),1 (inactive),0.945 (inactive),0.0136 (inactive),0.0335 (inactive),0.00553 (inactive),-0.013 (inactive),-0.018 (inactive),0.0404 (inactive),0.0176 (inactive)
C/C=C/C(=O)N(CC)c1ccccc1C,–,–,–,–,–,–,–,1.05 (inactive),-2.77% (inactive),-2.41% (inactive),1.02 (inactive),-0.06 (inactive),-0.00302 (inactive),0.0385 (inactive),-0.0159 (inactive),-0.0206 (inactive),0.013 (inactive),-0.00282 (inactive),0.00262 (inactive)
